# Measured values published in PubChem BioAssay (NCATS).
# Several values for one entry are separate records, joined by “and”; a condition that tells them apart may be missing. Equal values may be shown once. Inconclusive results are not listed. Values without a mark were called inactive. Activity calls are given as the source filed them. Calls come from the whole dose curve; as a rule, active = well fitted curve in the direction sought with a large enough effect; inconclusive = small, poorly fitted or top-dose-only effect, or another doubt; inactive = no such curve, though single readings can be large; an effect the other way counts as inactive or inconclusive.
# Test: Viability qHTS for spleen associated tyrosine kinase inhibitor (SYKi) drug resistant MV4-11 cells (AID 1963824); note: nearly all actives have a fitted effect of over 35% in size
# Details: SYKi-resistant MV4-11 viability, CellTiter-Glo, 72 h; series mostly up to 45 µM; viability, % of control: at the top concentration
# In short: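 CellTiter-Glo luminescence, read 10 min after reagent addition, reports viability after a 72 hr compound exposure. Cells are an MV4-11 line made resistant to SYK inhibition, seeded at 500 per well onto compound-containing plates.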
# Potency is the fitted concentration of half-maximal effect.
Compound,"viability, % of control [%]",Potency
COc1ccc(/C=C/C(=O)Nc2ccccc2C(=O)O)cc1OC,89.3,
O=C(c1ccc(NS(=O)(=O)c2cccc3cccnc23)cc1)N1CCN(CC2CC2)CC1,64.7,
CCCCCN=C(N)N/N=C/c1c[nH]c2ccc(OC)cc12,,2.66 µM (active)
COc1cccc2c1C(=O)c1c(O)c3c(c(O)c1C2=O)C[C@@](O)(C(C)=O)C[C@@H]3O[C@H]1C[C@H](N)[C@H](O)[C@H](C)O1,,42.2 nM (active) and 18.6 nM (active)
CCN(CC)CCOC(=O)c1ccc(N)cc1,82.4,
CN(C)CCOc1ccc(/C(=C(/CCCl)c2ccccc2)c2ccccc2)cc1,,13.2 µM (active)
COc1ccc2nc(SCc3ncc(C)c(OC)c3C)[nH]c2c1,62.2,
CNC(=O)c1ccccc1Nc1nc(Nc2ccc3c(c2OC)CCC[C@@H](N2CCN(CCO)CC2)C3)ncc1Cl,,0.58 µM (active)
O=C1C(O)=C(O)C(=O)C(O)=C1O,69,
CC(C)(O)C1CCC(Nc2ccc3ncc(-c4cccc(C(F)(F)F)c4)n3n2)CC1 (stereo not given),,1.32 µM (active)
COC(=O)C1=C(C)NC(c2ncc(F)cc2F)=N[C@@H]1c1ccc(F)cc1Cl,,20.9 µM (active)
C=CC(=O)Nc1cc(N2CCN(CC)CC2)ccc1Nc1cc(N(C)C(=O)Nc2c(Cl)c(OC)cc(OC)c2Cl)ncn1,,7.42 µM (active)
O=c1ncccn1[C@@H]1O[C@H](CO)[C@@H](O)[C@H]1O,,16.6 µM (active)
COc1cccc(-c2cc(F)ccc2C2Cc3nc(N)nc(C)c3C(=O)N2)n1 (stereo not given),,0.0186 µM (active)
CCN1CCN(Cc2ccc(NC(=O)c3ccc(C)c(/C=C/c4cnc5[nH]ccc5c4OC)c3)cc2C(F)(F)F)CC1,,20.6 nM (active) and 83.3 nM (active)
NC(=O)NC(=O)Cc1ccccc1,79.2,
COc1ccc(C(=O)c2ccccc2O)c(O)c1,,9.44 µM (active)
O=c1cc(N2CCOCC2)oc2c(-c3ccc4c(c3)OCCO4)csc12,,0.59 µM (active)
Cc1cc(-c2ccccc2)nnc1NCCN1CCOCC1,99,
COc1cc(/C=C/C(=O)O[C@H]2CC[C@]34C[C@]35CC[C@]3(C)[C@@H]([C@H](C)CCC=C(C)C)CC[C@@]3(C)[C@@H]5CC[C@H]4C2(C)C)ccc1O,,16.4 µM (active)

Compound,"viability, % of control [%]",Potency
O=C1OC2(CCC(C(=O)Nc3ccn(-c4ccccc4F)n3)CC2)c2cnccc21 (stereo not given),,4.17 µM (active)
OC1(c2ccc(Cl)c(C(F)(F)F)c2)CCN(CCCC(c2ccc(F)cc2)c2ccc(F)cc2)CC1,,2.99 µM (active) and 3.26 µM (active)
Cc1ccccc1-n1nc(-c2c(-c3ccc(F)cc3)nn3c2NC[C@@H](CO)C3)ccc1=O,,2.91 µM (active)
CC1CCc2c(N3CCC(O)CC3)c(F)cc3c(=O)c(C(=O)O)cn1c23 (stereo not given),83.9,
CCCC(=O)O[C@]1(C(=O)CC)CC[C@H]2[C@@H]3CCC4=CC(=O)CC[C@]4(C)[C@H]3[C@@H](O)C[C@@]21C,56.8,
COc1ccc(COc2ccc(Cc3cnc(N)nc3N)cc2OC)cc1,,7.31 µM (active)
CCOC(=O)[C@@](C)(N)Cc1ccc(O)c(O)c1,108,
COc1cc(N2CCC(N3CCN(C)CC3)CC2)ccc1Nc1ncc(Cl)c(Nc2ccccc2P(C)(C)=O)n1,,130 nM (active) and 23.5 nM (active)
CC(C)=CCC/C(C)=C/CC/C(C)=C/C(=O)OCC(=O)[C@@]1(O)CC[C@H]2[C@@H]3CCC4=CC(=O)C=C[C@]4(C)[C@H]3[C@@H](O)C[C@@]21C,,9.44 µM (active)
NS(=O)(=O)c1cc(-c2nn[nH]n2)c(NCc2cccs2)cc1Cl,93.8,
Cc1cc2c(C(C)C)c(O)c(O)c(C=O)c2c(O)c1-c1c(C)cc2c(C(C)C)c(O)c(O)c(C=O)c2c1O,,4.68 µM (active)
Nc1ccc(O)cc1,62.1,
COc1nc(OCc2cccc(-c3ccccc3)c2C)ccc1CNCCNC(C)=O,,3.72 µM (active)
CCc1cccc2c3c([nH]c12)[C@@](CC)(CC(=O)O)OCC3,,14.8 µM (active)
COc1ccc(CCN2CCC(Nc3nc4ccccc4n3Cc3ccc(F)cc3)CC2)cc1,,8.41 µM (active)
CO[C@@H]1[C@@H](O)[C@H](O)[C@@H](n2c3c(Cl)cccc3c3c4c(c5c6cccc(Cl)c6[nH]c5c32)C(=O)NC4=O)O[C@H]1CO,,0.742 µM (active)
C[C@@H](O)[C@H]1C(=O)N2C(C(=O)O)=C([C@H]3CCCO3)S[C@H]12,92.9,
Clc1ccccc1CN1CCc2sccc2C1,,18.8 µM (active)
COc1cc(N)c(Cl)cc1C(=O)NC1CCN(Cc2ccccc2)CC1,75.1,
CN1CCN(c2ccc3nc(-c4c(N)c5c(F)cccc5[nH]c4=O)[nH]c3c2)CC1,,16.4 nM (active) and 18.6 nM (active)

# Test: Cellular viability qHTS for adrenocortical cancer (ACC) cell line SW-13 (AID 1963989); note: nearly all actives have a fitted effect of over 65% in size;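 for activity (max response): cells grown in serum-free medium with ITS supplement; % is set by controls: 0 for no effect and ±100 for the full control effect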
# Details: SW-13 ACC cells viability, CellTiter-Glo, 48 h; activity (max response): hits give low values
# In short: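 Viability was read as CellTiter-Glo luminescence after 48 h compound treatment (up to 46 uM final) of SW-13 cells grown serum-free; titration curves were fit with a four-parameter logistic model to give IC50 and efficacy.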
Compound,activity (max response) [%],Potency
COc1ccc(/C=C/C(=O)Nc2ccccc2C(=O)O)cc1OC,-0.0143,
O=C(c1ccc(NS(=O)(=O)c2cccc3cccnc23)cc1)N1CCN(CC2CC2)CC1,-19.6,
CCCCCN=C(N)N/N=C/c1c[nH]c2ccc(OC)cc12,,13 µM (active)
COc1cccc2c1C(=O)c1c(O)c3c(c(O)c1C2=O)C[C@@](O)(C(C)=O)C[C@@H]3O[C@H]1C[C@H](N)[C@H](O)[C@H](C)O1,,51.7 nM (active) and 501 nM (active)
CCN(CC)CCOC(=O)c1ccc(N)cc1,7.42,
CN(C)CCOc1ccc(/C(=C(/CCCl)c2ccccc2)c2ccccc2)cc1,-6.2,
COc1ccc2nc(SCc3ncc(C)c(OC)c3C)[nH]c2c1,3.67,
CNC(=O)c1ccccc1Nc1nc(Nc2ccc3c(c2OC)CCC[C@@H](N2CCN(CCO)CC2)C3)ncc1Cl,,15.8 µM (active)
O=C1C(O)=C(O)C(=O)C(O)=C1O,13.8,
CC(C)(O)C1CCC(Nc2ccc3ncc(-c4cccc(C(F)(F)F)c4)n3n2)CC1 (stereo not given),-17.2,
COC(=O)C1=C(C)NC(c2ncc(F)cc2F)=N[C@@H]1c1ccc(F)cc1Cl,-20.4,
C=CC(=O)Nc1cc(N2CCN(CC)CC2)ccc1Nc1cc(N(C)C(=O)Nc2c(Cl)c(OC)cc(OC)c2Cl)ncn1,-15,
O=c1ncccn1[C@@H]1O[C@H](CO)[C@@H](O)[C@H]1O,-5.69,
COc1cccc(-c2cc(F)ccc2C2Cc3nc(N)nc(C)c3C(=O)N2)n1 (stereo not given),,0.112 µM (active)
CCN1CCN(Cc2ccc(NC(=O)c3ccc(C)c(/C=C/c4cnc5[nH]ccc5c4OC)c3)cc2C(F)(F)F)CC1,,3.16 µM (active)
NC(=O)NC(=O)Cc1ccccc1,-0.635,
COc1ccc(C(=O)c2ccccc2O)c(O)c1,11.3,
O=c1cc(N2CCOCC2)oc2c(-c3ccc4c(c3)OCCO4)csc12,,11.2 µM (active)
Cc1cc(-c2ccccc2)nnc1NCCN1CCOCC1,-11,
COc1cc(/C=C/C(=O)O[C@H]2CC[C@]34C[C@]35CC[C@]3(C)[C@@H]([C@H](C)CCC=C(C)C)CC[C@@]3(C)[C@@H]5CC[C@H]4C2(C)C)ccc1O,,14.6 µM (active)

Compound,activity (max response) [%],Potency
O=C1OC2(CCC(C(=O)Nc3ccn(-c4ccccc4F)n3)CC2)c2cnccc21 (stereo not given),-3.21,
OC1(c2ccc(Cl)c(C(F)(F)F)c2)CCN(CCCC(c2ccc(F)cc2)c2ccc(F)cc2)CC1,,4.11 µM (active)
Cc1ccccc1-n1nc(-c2c(-c3ccc(F)cc3)nn3c2NC[C@@H](CO)C3)ccc1=O,12.4,
CC1CCc2c(N3CCC(O)CC3)c(F)cc3c(=O)c(C(=O)O)cn1c23 (stereo not given),-4.15,
CCCC(=O)O[C@]1(C(=O)CC)CC[C@H]2[C@@H]3CCC4=CC(=O)CC[C@]4(C)[C@H]3[C@@H](O)C[C@@]21C,0.342,
COc1ccc(COc2ccc(Cc3cnc(N)nc3N)cc2OC)cc1,-16.4,
CCOC(=O)[C@@](C)(N)Cc1ccc(O)c(O)c1,-4.97,
COc1cc(N2CCC(N3CCN(C)CC3)CC2)ccc1Nc1ncc(Cl)c(Nc2ccccc2P(C)(C)=O)n1,,1 µM (active)
CC(C)=CCC/C(C)=C/CC/C(C)=C/C(=O)OCC(=O)[C@@]1(O)CC[C@H]2[C@@H]3CCC4=CC(=O)C=C[C@]4(C)[C@H]3[C@@H](O)C[C@@]21C,9.99,
NS(=O)(=O)c1cc(-c2nn[nH]n2)c(NCc2cccs2)cc1Cl,11.4,
Cc1cc2c(C(C)C)c(O)c(O)c(C=O)c2c(O)c1-c1c(C)cc2c(C(C)C)c(O)c(O)c(C=O)c2c1O,,10 µM (active)
Nc1ccc(O)cc1,0.149,
COc1nc(OCc2cccc(-c3ccccc3)c2C)ccc1CNCCNC(C)=O,,7.94 µM (active)
CCc1cccc2c3c([nH]c12)[C@@](CC)(CC(=O)O)OCC3,-21.1,
COc1ccc(CCN2CCC(Nc3nc4ccccc4n3Cc3ccc(F)cc3)CC2)cc1,,20.6 µM (active)
CO[C@@H]1[C@@H](O)[C@H](O)[C@@H](n2c3c(Cl)cccc3c3c4c(c5c6cccc(Cl)c6[nH]c5c32)C(=O)NC4=O)O[C@H]1CO,,0.316 µM (active)
C[C@@H](O)[C@H]1C(=O)N2C(C(=O)O)=C([C@H]3CCCO3)S[C@H]12,12.4,
Clc1ccccc1CN1CCc2sccc2C1,1.55,
COc1cc(N)c(Cl)cc1C(=O)NC1CCN(Cc2ccccc2)CC1,-15.7,
CN1CCN(c2ccc3nc(-c4c(N)c5c(F)cccc5[nH]c4=O)[nH]c3c2)CC1,,15.8 µM (active)
